Each structure is given as a SMILES string. Results filed as inconclusive are left out. Entries that show only a call come without a potency. The source made the active and inactive calls. Calls come from the whole dose curve; as a rule, active = well fitted inhibition curve with a large enough effect in the repeat runs; inconclusive = weak or mixed curves; inactive = flat fitted curve, though single readings scatter.
Potency is the fitted concentration of half-maximal effect.

Voltage-gated inwardly rectifying potassium channel KCNH2 (Homo sapiens), sequence (Q12809 whole entry, looked up): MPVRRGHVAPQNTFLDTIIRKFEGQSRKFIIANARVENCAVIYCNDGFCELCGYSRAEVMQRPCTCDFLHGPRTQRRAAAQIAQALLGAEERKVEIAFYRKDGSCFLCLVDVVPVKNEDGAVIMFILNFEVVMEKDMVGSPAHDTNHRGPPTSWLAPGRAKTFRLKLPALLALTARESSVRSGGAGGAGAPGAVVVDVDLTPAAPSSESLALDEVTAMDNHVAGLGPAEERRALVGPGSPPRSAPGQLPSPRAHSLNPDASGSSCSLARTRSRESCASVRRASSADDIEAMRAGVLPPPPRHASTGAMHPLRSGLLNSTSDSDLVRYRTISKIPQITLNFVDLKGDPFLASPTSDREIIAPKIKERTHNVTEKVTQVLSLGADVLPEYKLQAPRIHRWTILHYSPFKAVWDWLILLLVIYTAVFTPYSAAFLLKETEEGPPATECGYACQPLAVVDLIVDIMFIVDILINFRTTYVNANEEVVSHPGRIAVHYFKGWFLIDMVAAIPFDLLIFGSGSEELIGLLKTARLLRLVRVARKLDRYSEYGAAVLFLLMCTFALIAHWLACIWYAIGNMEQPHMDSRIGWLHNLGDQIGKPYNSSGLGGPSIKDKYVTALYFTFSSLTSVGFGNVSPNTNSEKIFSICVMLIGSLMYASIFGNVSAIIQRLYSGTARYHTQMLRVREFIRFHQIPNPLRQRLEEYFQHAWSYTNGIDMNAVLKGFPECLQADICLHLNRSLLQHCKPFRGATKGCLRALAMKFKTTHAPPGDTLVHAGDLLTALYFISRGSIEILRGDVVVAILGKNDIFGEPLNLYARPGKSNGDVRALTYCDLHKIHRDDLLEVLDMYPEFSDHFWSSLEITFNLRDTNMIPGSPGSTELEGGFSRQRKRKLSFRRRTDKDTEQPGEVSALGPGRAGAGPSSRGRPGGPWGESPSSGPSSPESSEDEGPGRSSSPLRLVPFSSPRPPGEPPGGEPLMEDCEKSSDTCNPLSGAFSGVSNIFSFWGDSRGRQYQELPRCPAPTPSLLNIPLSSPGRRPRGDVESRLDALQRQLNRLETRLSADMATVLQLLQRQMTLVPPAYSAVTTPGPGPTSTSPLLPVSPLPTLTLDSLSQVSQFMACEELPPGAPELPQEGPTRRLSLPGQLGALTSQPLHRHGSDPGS

In this assay the target is Voltage-gated inwardly rectifying potassium channel KCNH2 (Homo sapiens) (UniProt Q12809). The assay is described as follows: Human Ether-a-go-go-Related Gene (hERG) channel small molecule antagonists: fluorescence cell-based qHTS assay (AID 1671200). Note: nearly all actives have a fitted effect of over 50% in size. Particulars: hERG-U2OS cells, FluxOR thallium flux fluorescence; series mostly up to 76.8 µM. The text has this:
National Center for Advancing Translational Sciences [NCATS]
U.S. Environmental Protection Agency [EPA]
National Institutes of Environmental Health Sciences [NIEHS]
National Toxicology Program [NTP]
U.S. Food and Drug Administration [FDA]
Mutations in the hERG channel cause Long QT (LQT) syndrome. LQT syndrome is a cardiac disorder which can cause ventricle arrhythmia and sudden death. Additionally, compounds which block the hERG channel can cause acquired LQT syndrome. Several FDA approved drugs have been removed from the market due to their hERG blocking activity. A cell-based hERG channel inhibition assay can be used to screen chemical compounds that inhibit hERG channel. This assay measures hERG channel activity using thallium ions as surrogate ions to measure potassium into the cells.
Tox21 Assay Protocol Summary:
hERG-U2OS cells were resuspended in culture medium and dispensed into 1536-well, black wall/clear-bottom plates at 1000cells/well/3uL using a Multidrop Combi dispenser (Thermo Fisher, Waltham, MA). After plates were incubated at 37 C overnight, 3 uL of Loading Buffer provided by FluxOR II Potassium Ion Channel Assay kit (Thermo, Carlsbad, CA) was added to each well. The assay plates were then incubated at room temperature in the dark for 1h. […] After the assay plates were incubated at room temperature for 10 min, 1 uL of Stimulus Buffer provided by FluxOR II Potassium Ion Channel Assay kit was added into each well and fluorescence intensity (480nm excitation/540nm emission) was continuously measured for 2 min at 1 second intervals using a Functional Drug Screening System (FDSS) 7000EX kinetic plate reader (Hamamatsu, Japan).
Background: The hERG channel carries a current that helps repolarise heart muscle cells.
On to `Cc1onc(-c2c(Cl)cccc2Cl)c1C(=O)Cl`, for which the Potency entry was “inactive”. To `CN(C)CCN(C)CCN(C)C` belongs “inactive”; to `C[N+](C)(C)CCCCCCCCCC[N+](C)(C)C`, “inactive”. To `CCCCCCC1CCC(=O)O1` (stereo not given) belongs “inactive”; to `COc1cc2c(cc1OC)-c1cc3ccc(OC)c(OC)c3c[n+]1CC2`, “inactive”. To `C[C@H]1[C@H](NC(=O)/C(=N/OC(C)(C)C(=O)O)c2csc(N)n2)C(=O)N1S(=O)(=O)O` (stereo in doubt) belongs “inactive”. For `CCCC[N+](C)(CCCC)CCCC`, the Potency entry is “inactive”. To `CC(C)CCCO` belongs “inactive”.

In the case of `CCCOC(=O)CC`, the Potency entry was “inactive”. For the molecule `[K+]`, the Potency result is “inactive”. To `CCCCCCCCCCCCCCC(=O)O` belongs “inactive”; to `C=COC(=O)C(C)(CC)CCC(C)C` (stereo not given), “inactive”.

With `CCN(C=O)CC`, the Potency entry is “inactive”. The entry for `Cc1ncc([C@@H](CCCCCCc2ccc3c(n2)NCCC3)CC(=O)O)cn1` is “inactive”; for `CCN(CC#N)c1cccc(C)c1` it is “inactive”; for `CCCCOCCOC(=O)COc1cc(Cl)c(Cl)cc1Cl` it is 24.5 µM (active). For `O=S(=O)(O)c1cccc(S(=O)(=O)O)c1`, the Potency entry is “inactive”.

As for `CC(=O)c1cnccn1`, the Potency entry is “inactive”.

On to `COc1cccc(OC)c1C(=O)N[C@@H]1C(=O)N2[C@@H]1SC(C)(C)[C@@H]2C(=O)O`, for which the Potency result was “inactive”. `COc1cc(C(=O)NCc2ccc(OCCN(C)C)cc2)cc(OC)c1OC`: the Potency entry was “inactive”.

Turning to `CCCCOCCOC(=O)CCCCCCCCC(=O)OCCOCCCC`, the Potency result was “inactive”. In the case of `CC(C)(C)C(=O)Oc1ccc(S(=O)(=O)Nc2ccccc2C(=O)NCC(=O)O)cc1`, the Potency entry is “inactive”. To `CCN[C@H]1C[C@H](C)S(=O)(=O)c2sc(S(N)(=O)=O)cc21` belongs “inactive”. Turning to `Cc1ccc(-c2ccccc2C#N)cc1`, the Potency result was “inactive”. The entry for `COC(=O)Nc1ccc(Cl)c(Cl)c1` is “inactive”.

For the molecule `CCCCCCCCCCCCSC`, the Potency entry is “inactive”. As to `CC(C)[C@H]1CC[C@@H](C)CC1=O`, the Potency entry was “inactive”. Turning to `CNC(=O)Nc1ccc(Cl)c(Cl)c1`, the Potency entry is “inactive”. For `C[N+]1(C)CCCC(OC(=O)C(O)(c2ccccc2)c2ccccc2)C1` (stereo not given), the Potency entry was “inactive”. To `c1ccc(CCc2ccccc2)cc1` belongs “inactive”; to `NC(=O)NC1N=C([O][Al])NC1=O` (stereo not given), “inactive”.

On to `CC(C)C1CCC(O)CC1` (stereo not given), for which the Potency entry is “inactive”. To `C=C(C)C(=O)OCCOCCOCCOCCOC(=O)C(=C)C` belongs “inactive”; to `O=C(CO)[C@@H](O)[C@H](O)[C@H](O)CO`, “inactive”. The entry for `CC(=O)c1ccc2ccccc2c1` is “inactive”; for `CC1OC1C1CCC2(C)OC2C1` (stereo not given) it is “inactive”; for `CCOC(=O)C(=O)CCCCCCl` it is “inactive”. To `CN(C)CCCCCCN(C)C` belongs “inactive”.

Take `O=S(=O)(O)c1cccc2ccccc12`: the Potency entry is “inactive”. Turning to `CCOC(=O)c1cnc2c(cnn2CC)c1NN=C(C)C`, the Potency result was “inactive”.

For the origin of these results see PubChem BioAssay (Tox21).
